Reference: PubChem BioAssay (NCATS)
Records with an inconclusive call do not appear. Where a call stands in place of a potency, no number is given. Active and inactive are the calls of the source. Calls come from the whole dose curve; as a rule, active = well fitted curve in the direction sought with a large enough effect; inconclusive = small, poorly fitted or top-dose-only effect, or another doubt; inactive = no such curve, though single readings can be large; an effect the other way counts as inactive or inconclusive.

Assays:
[1] = target: Glutathione peroxidase 1 (Homo sapiens) (UniProt P07203); assay: Primary qHTS Assay for Inhibitors of Recombinant Selenoprotein Glutathione Peroxidase 1 (GPX1) (AID 1845191); note: nearly all actives have a fitted effect of over 65% in size
Glutathione peroxidase 1 (Homo sapiens), sequence (P07203 whole entry, looked up): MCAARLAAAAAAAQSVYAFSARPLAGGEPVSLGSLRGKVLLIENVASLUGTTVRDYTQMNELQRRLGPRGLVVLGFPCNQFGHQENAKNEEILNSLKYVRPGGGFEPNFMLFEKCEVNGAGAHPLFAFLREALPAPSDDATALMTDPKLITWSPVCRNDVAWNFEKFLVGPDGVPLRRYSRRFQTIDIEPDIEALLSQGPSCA
Procedure, shortened: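 GPX1 10 nM, GR 100 nM, GSH 1 mM, NADPH 0.5 mM, CHP 0.5 mM (final). 30-min cpd preincubation, RT. Ex340/Em450 read t=0, t=15 min.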

[2] = target: Phospholipid hydroperoxide glutathione peroxidase GPX4 (Homo sapiens) (UniProt P36969); assay: Primary qHTS Assay for Inhibitors of Recombinant Selenoprotein Glutathione Peroxidase 4 (GPX4) (AID 1845192); note: nearly all actives have a fitted effect of over 65% in size; for activity change, negative = inhibition: series mostly up to about 50 µM
Phospholipid hydroperoxide glutathione peroxidase GPX4 (Homo sapiens), sequence (P36969 whole entry, looked up): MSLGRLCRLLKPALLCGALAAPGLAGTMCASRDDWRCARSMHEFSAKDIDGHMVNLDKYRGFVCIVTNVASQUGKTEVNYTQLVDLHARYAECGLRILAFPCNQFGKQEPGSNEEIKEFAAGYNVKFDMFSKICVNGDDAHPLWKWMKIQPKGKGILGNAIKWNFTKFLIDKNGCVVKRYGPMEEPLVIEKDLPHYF
Procedure, shortened: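 qHTS, GR-coupled: GPX4 200 nM + cpd 30 min RT → GSH 1 mM, NADPH 0.5 mM, GR 100 nM → CHP 0.5 mM start; fluor 340/450 at t0 and t15 min; no-enzyme wells as control.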

[3] = target: Nuclear receptor subfamily 1 group I member 3 (Homo sapiens) (UniProt Q14994); assay: Primary qHTS for antagonist of constitutive androstane receptor (CAR) against the NCATS DSHEA and TCM libraries (AID 1794836); note: series mostly up to about 40 µM
Nuclear receptor subfamily 1 group I member 3 (Homo sapiens), sequence (Q14994 whole entry, looked up): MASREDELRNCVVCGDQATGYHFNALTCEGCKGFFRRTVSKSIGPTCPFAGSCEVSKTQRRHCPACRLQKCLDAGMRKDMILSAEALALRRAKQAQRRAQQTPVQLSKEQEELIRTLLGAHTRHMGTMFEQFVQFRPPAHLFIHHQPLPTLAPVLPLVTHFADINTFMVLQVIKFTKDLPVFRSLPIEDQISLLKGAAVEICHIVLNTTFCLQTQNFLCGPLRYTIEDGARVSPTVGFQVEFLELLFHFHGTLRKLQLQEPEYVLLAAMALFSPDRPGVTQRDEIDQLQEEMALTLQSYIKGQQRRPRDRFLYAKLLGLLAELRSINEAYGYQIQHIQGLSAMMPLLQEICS
Procedure, shortened: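 HepG2 cells stably carrying hCAR and a CYP2B6 luciferase reporter (2,500 cells/well) attached for 5 h, then received compounds with 48 uM CITCO for 24 h at 37C. ONE-Glo luminescence read antagonism; CellTiter-Fluor (405/540 nm) gave viability.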

[4] = target: Metallo-beta-lactamase type 2 (Klebsiella pneumoniae) (UniProt C7C422); assay: qHTS to identify inhibitors of the New Delhi Metallo-beta-lactamase (NDM): assay validation screen against the NCATS LOPAC Collection (AID 1794843);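 note: nitrocefin turnover by NDM-1 measured as 485 nm absorbance at plateau; series mostly up to about 38 µM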
Metallo-beta-lactamase type 2 (Klebsiella pneumoniae), sequence (C7C422 whole entry, looked up): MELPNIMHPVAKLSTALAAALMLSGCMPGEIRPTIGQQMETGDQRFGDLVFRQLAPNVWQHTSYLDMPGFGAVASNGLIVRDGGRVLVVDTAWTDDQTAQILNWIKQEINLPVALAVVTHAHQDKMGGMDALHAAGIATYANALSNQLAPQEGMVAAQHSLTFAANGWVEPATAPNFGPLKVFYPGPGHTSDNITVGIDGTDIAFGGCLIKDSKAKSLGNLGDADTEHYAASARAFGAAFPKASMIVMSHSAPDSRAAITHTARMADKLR
Procedure, shortened: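 Enzyme 2 nM final, 50 mM HEPES pH 7.0, 1 uM ZnSO4, 0.01% Tween20; cpds in DMSO, preincub w/ enzyme; + nitrocefin (50 uM stock); A485 at plateau; no-enzyme column as blank.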

[5] = Quantitative High-Throughput drug screen in 47 multiple myeloma cell lines against the NCATS MIPE library collection: FR4_PLB cell viability assay (AID 1918924; note: nearly all actives have a fitted effect of over 35% in size)
Procedure, shortened: (§1)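 Relative luminescence from CellTiter-Glo served as the viability signal, referenced to DMSO-treated (100%) and cell-free medium (0%) controls. Treatment lasted 48 hours at 37C with 500 cells per well.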

[6] = Quantitative High-Throughput drug screen in 47 multiple myeloma cell lines against the NCATS MIPE library collection: Delta47_JCRB cell viability assay (AID 1918925; note: nearly all actives have a fitted effect of over 45% in size; note: potency is the fitted concentration of half-maximal effect)
Procedure, shortened: (§2)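 qHTS of the MIPE 4.0 collection: 500 myeloma cells/well, 48 h drug exposure at 37C in 5% CO2, then CellTiter-Glo for 5 min at room temperature before luminescence reading.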

[7] = Quantitative High-Throughput drug screen in 47 multiple myeloma cell lines against the NCATS MIPE library collection: ARD_JJKsccE7 cell viability assay (AID 1918929)
Procedure, shortened: as §2

[8] = Quantitative High-Throughput drug screen in 47 multiple myeloma cell lines against the NCATS MIPE library collection: Karpas620_DSMZ cell viability assay (AID 1918959); note: nearly all actives have a fitted effect of over 30% in size; note: potency is the fitted concentration of half-maximal effect
Procedure, shortened: as §1

[9] = Quantitative High-Throughput drug screen in 47 multiple myeloma cell lines against the NCATS MIPE library collection: Karpas417_ECACC cell viability assay (AID 1918961)
Procedure, shortened: as §1

[10] = Quantitative High-Throughput drug screen in 47 multiple myeloma cell lines against the NCATS MIPE library collection: KHM11_PLB cell viability assay (AID 1918962); note: nearly all actives have a fitted effect of over 35% in size
Procedure, shortened: as §1

[11] = Quantitative High-Throughput drug screen in 47 multiple myeloma cell lines against the NCATS MIPE library collection: AMO1_DSMZ cell viability assay (AID 1918927; note: nearly all actives have a fitted effect of over 30% in size)
Procedure, shortened: as §2

[12] = Quantitative High-Throughput drug screen in 47 multiple myeloma cell lines against the NCATS MIPE library collection: ARP1_JJKsccF8 cell viability assay (AID 1918928; note: nearly all actives have a fitted effect of over 40% in size; note: potency is the fitted concentration of half-maximal effect)
Procedure, shortened: (§3)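 500 cells/well; MIPE 4.0 library pinned in; 48 h, 37 °C, 5% CO2; CellTiter-Glo ATP luminescence. Controls: DMSO = 100% viability, medium only = 0%.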

[13] = Quantitative High-Throughput drug screen in 47 multiple myeloma cell lines against the NCATS MIPE library collection: KMM1_JCRB cell viability assay (AID 1918960); note: nearly all actives have a fitted effect of over 30% in size
Procedure, shortened: as §3

[14] = Quantitative High-Throughput drug screen in 47 multiple myeloma cell lines against the NCATS MIPE library collection: JIM1_ECACC cell viability assay (AID 1918964)
Procedure, shortened: as §2

[15] = target: Luciferin 4-monooxygenase (Photinus pyralis) (UniProt P08659); assay: Primary firefly luciferase (FLuc) qHTS assay for identification of artifact compounds. (AID 1845220); details: outcome: dose series up to 54.1 µM unless noted; note: nearly all actives have a fitted effect of over 60% in size; for activity change, negative = inhibition: series mostly up to about 54 µM
Procedure, shortened: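 Reaction readout was CCD-imaged luminescence, taken 5 min after adding 10 nM purified firefly enzyme to compound-treated wells holding 10 uM luciferin and ATP in pH 7.6 buffer.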

[16] = Primary fluorescence-based thiol-reactive (MSTI) qHTS assay for identification of artifact compounds. (AID 1845221);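 note: series mostly up to about 54 µM; thiol-reactive compounds lower the probe fluorescence signal; nearly all actives have a fitted effect of over 65% in size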
Procedure, shortened: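 Probe: MSTI 4 uM, PBS pH 7.4, 2% DMSO. Incubation 1 h, RT, light-protected. Readout fluorescence 525/598 nm.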

[17] = Primary redox qHTS assay for identification of artifact compounds. (AID 1845223)
Procedure, shortened: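 Redox-cycling detection via DTT (250 uM final) oxidation coupled to Amplex Red (25 uM)/HRP (250 mU/mL) in HBSS. 15 min preincubation plus 30 min after DTT, room temperature. Ex/Em 525/598 nm; 4-parameter Hill fit against DMSO and 10 uM DA3003.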

[18] = NCATS anti-infectives library activity on HEK293 viability as a counter-qHTS vs the C. elegans viability qHTS (AID 1745854)
Procedure, shortened: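 CellTiter-Glo luminescence, read on a CCD imager, scored viability of HEK293 cells after 24 hr compound exposure at 37C. Library tested in several concentrations, 1:5 steps, up to 41.7 uM; digitonin served as control.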

[19] = system: Nanoluciferase (engineered Oplophorus gracilirostris luciferase); assay: Primary Nanoluciferase (NLuc) qHTS assay for identification of artifact compounds. (AID 1845222);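 note: NLuc secreted into diluted conditioned medium of S16 cells; series mostly up to about 54 µM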
Procedure, shortened: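 Concentration-response data were obtained by luminescence after 5 min with Nano-Glo substrate at 1:100. The enzyme was diluted S16 NLuc-expressing cell medium, preincubated with compound for 15 min at RT. Curves were fitted with a 4-parameter Hill model.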

[20] = target: Phenylethanolamine N-methyltransferase (Homo sapiens) (UniProt P11086); assay: Confirmatory Screen for Target Class Profiling of Small Molecule Inhibitors of Methyltransferases (AID 1745852); details: MTase-Glo luminescence, SAH detection, recombinant enzyme; measured here: PNMT max response; stronger effect = lower value
Phenylethanolamine N-methyltransferase (Homo sapiens), sequence (P11086 whole entry, looked up): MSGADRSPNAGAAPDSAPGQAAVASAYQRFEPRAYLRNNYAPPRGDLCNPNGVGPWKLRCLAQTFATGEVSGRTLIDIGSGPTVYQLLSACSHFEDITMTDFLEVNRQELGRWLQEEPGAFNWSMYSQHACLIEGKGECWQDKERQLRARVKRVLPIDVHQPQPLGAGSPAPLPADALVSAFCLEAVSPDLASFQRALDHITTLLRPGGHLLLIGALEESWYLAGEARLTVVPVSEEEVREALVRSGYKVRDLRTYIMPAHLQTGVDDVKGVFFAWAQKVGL

Nc1ccc([As](=O)(O)O)cc1
Potency [1]: inactive
Potency [2]: inactive

CN1C[C@H](C(=O)N[C@]2(C)O[C@@]3(O)[C@@H]4CCCN4C(=O)[C@H](Cc4ccccc4)N3C2=O)C=C2c3cccc4[nH]cc(c34)C[C@H]21
Potency [1]: inactive

C[C@]12CC[C@@H]3c4ccc(OC(=O)N(CCCl)CCCl)cc4CC[C@H]3[C@@H]1CC[C@@H]2O
Potency [1]: inactive
Potency [2]: inactive

O=C(O)c1cc(O)c(O)c(O)c1
outcome [3]: inactive

O=C(O)CCCC[C@@H]1SC[C@@H]2NC(=O)N[C@@H]21
outcome [3]: inactive

COc1cccc(C(=O)CCN[C@@H](C)[C@H](O)c2ccccc2)c1
Potency [1]: inactive
Potency [2]: inactive

C=C(C)[C@H]1CN[C@H](C(=O)O)[C@H]1CC(=O)O
Potency [1]: inactive
Potency [2]: inactive

CN1C(=O)NC(=O)C(C)(C2=CCCCC2)C1=O (centres undefined)
Potency [1]: inactive
Potency [2]: inactive

C[C@]12CC[C@H]3[C@@H](CCC4=CC(=O)CC[C@@H]43)[C@@H]1CC[C@@H]2OC(=O)CCC1CCCCC1
Potency [1]: inactive

C[C@]12Cc3cn[nH]c3C[C@@H]1CC[C@@H]1[C@@H]2CC[C@@]2(C)[C@H]1CC[C@]2(C)O
Potency [1]: inactive
Potency [2]: inactive

O=P1(N(CCCl)CCCl)NCCCO1 (centres undefined)
outcome [4]: inactive
Potency [1]: inactive
Potency [2]: inactive
Potency [5]: inactive
Potency [6]: 14.8 µM (active)
Potency [7]: inactive
Potency [8]: 18.7 µM (active)
Potency [9]: inactive
Potency [10]: inactive

CCCCCN(C)CCC(O)(P(=O)(O)O)P(=O)(O)O
outcome [4]: inactive
Potency [1]: inactive
Potency [2]: inactive

O=c1[nH]oc2c1CCNC2
outcome [4]: inactive
Potency [1]: inactive
Potency [2]: inactive

COc1cccc2c1C(=O)c1c(O)c3c(c(O)c1C2=O)C[C@@](O)(C(=O)CO)CC3OC1CC(N2CCOC(OC)C2)C(O)C(C)O1 (some centres undefined)
Potency [1]: inactive

CC(C)[C@H]1C(=O)N2CCC[C@H]2[C@]2(O)O[C@](NC(=O)[C@@H]3C[C@@H]4c5cccc6[nH]cc(c56)C[C@H]4N(C)C3)(C(C)C)C(=O)N12
Potency [1]: inactive

CC(C)c1cccc(C(C)C)c1O
outcome [4]: inactive
Potency [1]: inactive
Potency [2]: inactive
Potency [5]: inactive
Potency [6]: inactive
Potency [11]: inactive
Potency [12]: inactive
Potency [7]: inactive
Potency [8]: inactive
Potency [13]: inactive
outcome [14]: inactive

C=CCC1(C(C)CC)C(=O)NC(=O)NC1=O (centres undefined)
Potency [1]: inactive
Potency [2]: inactive

CCCCCCCCCCCCCCCC(=O)O
outcome [3]: inactive

O=C1OC(c2ccc(O)c(S(=O)(=O)O)c2)(c2ccc(O)c(S(=O)(=O)O)c2)c2c(Br)c(Br)c(Br)c(Br)c21
Potency [1]: inactive

Cc1ncsc1CCCl
outcome [4]: inactive
Potency [1]: inactive
Potency [2]: inactive

CC(NC(C)(C)C)C(=O)c1cccc(Cl)c1 (centres undefined)
outcome [4]: inactive
Potency [1]: inactive
Potency [2]: inactive
outcome [15]: inactive
outcome [16]: inactive
outcome [17]: inactive
Potency [5]: inactive
Potency [11]: inactive
Potency [12]: 13.2 µM (active)
Potency [8]: inactive

O=C1c2ccccc2C(=O)c2ccccc21
outcome [18]: inactive
Potency [1]: inactive
Potency [2]: inactive

c1ccc2c(c1)sc1ccccc12
Potency [1]: inactive
Potency [2]: inactive

O=C(CCCN1CCC2(CC1)C(=O)NCN2c1ccccc1)c1ccc(F)cc1
outcome [4]: inactive
Potency [1]: inactive
Potency [2]: inactive

C=CCc1ccc(O)c(OC)c1
outcome [3]: inactive

Nc1ccccc1
Potency [1]: inactive
Potency [2]: inactive

CN1C(=O)CCS(=O)(=O)C1c1ccc(Cl)cc1 (centres undefined)
outcome [4]: inactive
Potency [1]: inactive
Potency [2]: inactive
Potency [11]: inactive
Potency [7]: inactive
Potency [8]: inactive
Potency [13]: inactive
outcome [14]: inactive

CC(C)(C)NCC(O)c1ccccc1Cl (centres undefined)
outcome [18]: inactive
outcome [4]: inactive
Potency [1]: inactive
Potency [2]: inactive

Nc1ccc(C(=O)O)cc1
outcome [3]: inactive

NNC(=O)c1ccncc1
outcome [3]: inactive

CC(C)N(CCC(C(N)=O)(c1ccccc1)c1ccccn1)C(C)C (centres undefined)
outcome [4]: inactive
Potency [1]: inactive
Potency [2]: inactive
outcome [15]: inactive
outcome [19]: inactive
outcome [17]: inactive

Cc1ccc(C(C)C)c(O)c1
outcome [3]: inactive

NCCc1ccc(O)cc1
activity [20]: -8.79%
outcome [4]: inactive
Potency [1]: inactive
Potency [2]: inactive

Clc1ccc(C(c2ccc(Cl)cc2)C(Cl)(Cl)Cl)cc1
Potency [1]: inactive
Potency [2]: inactive

CCC1(c2ccc(N)cc2)CCC(=O)NC1=O (centres undefined)
outcome [4]: inactive
Potency [1]: inactive
Potency [2]: inactive
Potency [5]: inactive
Potency [6]: inactive
Potency [11]: inactive
Potency [12]: inactive
Potency [7]: inactive
Potency [8]: inactive
Potency [13]: inactive

CC(C)=CCC[C@@](C)(O)[C@H]1CC=C(C)CC1
outcome [3]: inactive

COc1ccc2c(c1OC)C(=O)O[C@H]2[C@@H]1c2cc3c(cc2CCN1C)OCO3
outcome [4]: inactive
Potency [1]: inactive
Potency [2]: inactive

C=CCN1C[C@H](C)N([C@H](c2ccc(C(=O)N(CC)CC)cc2)c2cccc(OC)c2)C[C@H]1C
outcome [1]: inactive [at 9.52 µM]
activity change, negative = inhibition [2]: -0.741% [at 9.73 µM] (inactive)
outcome [15]: inactive [at 11.6 µM]
activity change, negative = thiol reactive [16]: 24.3% [at 11.5 µM] (inactive)
activity, negative = inhibition [19]: 1.52% [at 11.6 µM] (inactive)
redox activity (% of DA3003) [17]: 9.33% [at 11.5 µM] (inactive)
